Our source for the outcome values is PubChem BioAssay (EPA / NIEHS).

Inconclusive results are not listed. Active and inactive are the calls of the source. Rule for the calls, unless noted: active = hit-call score of the fitted dose curve at least 0.9, where 1 is the maximum; inconclusive = response in the unintended direction; inactive = score below 0.9.

The first assay in a line: CCTE_Harrill_HTTr_Apoptosis_MCF7: CCTE's 6-hour Apoptosis Assessment for the High-Throughput Transcriptomics (HTTr) Platform, in MCF-7 cells cultured in DMEM + 10% fetal bovine serum, Harrill Lab (AID 2284011; active = hit-call score of the fitted dose curve at least 0.9, where 1 is the maximum; inactive = score below 0.9). The gist of the method:
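Cells are dosed with test chemicals at eight concentrations and imaged 6 hours later for caspase-3/7 activity using a green fluorogenic detection reagent. Activity is fitted in both directions against DMSO controls.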
For `COc1ccc(-c2coc3cc(O)cc(O)c3c2=O)cc1`, the outcome was inactive.

For `CCCCC(C=O)CC` (centres undefined), the result was inactive. Still for that read-out and setting: next, `C=Cc1ccc(OC(C)=O)cc1`: “inactive”.

In the case of `CC(=O)/C=C/C1C(C)=CCCC1(C)C` (centres undefined), the outcome was inactive. As to `CN(C)c1ccc2nc3ccc(=[N+](C)C)cc-3sc2c1`, the result was inactive.

With `CCCCCCCC(=O)OCC(COC(=O)CCCCCCC)OC(=O)CCCCCCC`, the outcome was inactive.

The nature of another assay: CCTE_Harrill_HTTr_CellCount_MCF7: CCTE's Cell Proliferation Assessment for the High-Throughput Transcriptomics (HTTr) Platform, Harrill Lab (AID 2284012).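 Note: count of Hoechst-stained nuclei per well by high-content imaging in MCF-7 cells; cells exposed to compound for six hours; intended direction is loss of nuclei count meaning fewer cells.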 A digest of the protocol: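 Readout: Hoechst nuclear count by high-content imaging. MCF-7, 8-point dilution series, 6 h exposure. Bidirectional fit vs DMSO baseline.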
Turning to `C=C(C)C1CC=C(C)CC1` (centres undefined), the outcome was inactive. Take `O=C(O)/C=C/c1ccccc1`: the molecule was called inactive. Same read-out and setting: next, `N#Cc1ccc(C2CCCc3cncn32)cc1` (centres undefined): “inactive”; `CC=CC(=O)OCC(C)C`: “inactive”; `COC(=O)C=Cc1ccccc1`: “inactive”.

As to `C=CCCCCCCCCC=O`, the molecule was classed as inactive. In the case of `CC(=O)OCCc1ccccc1`, the molecule was classed as inactive.

`CC(=O)c1ccccc1O`: the result was inactive.

On to `CC(C)[N+](C)(CCOC(=O)C1c2ccccc2Oc2ccccc21)C(C)C`, for which the outcome was inactive. On the same count and under the same terms, next, `CC(=O)CCC1=C(C)CCCC1(C)C`: “inactive”; `CCCCC1C(=O)N(c2ccccc2)N(c2ccccc2)C1=O`: “inactive”; `C=C(C)[C@@H]1CC=C(C)CC1`: “inactive”. The same measure, in the same setting: next, `CCCc1ccc(O)c(OC)c1`: “inactive”. Still for that read-out and setting: next, `CC(C)(O)Cc1ccccc1`: “inactive”; `CC(C)(CO)C(O)C(=O)NCCCO` (centres undefined): “inactive”; `O=C(OCc1ccccc1)c1ccc(O)cc1`: “inactive”.

For the molecule `CC(=O)c1ccc(S(=O)(=O)NC(=O)NC2CCCCC2)cc1`, the outcome was inactive. For `C=C[C@@]1(C)CC(=O)[C@]2(O)[C@@]3(C)[C@@H](O)CCC(C)(C)[C@@H]3[C@H](O)[C@H](OC(C)=O)[C@@]2(C)O1`, the result was inactive. `CC(C)(C)NC(=O)[C@H]1CC[C@H]2[C@@H]3CC[C@H]4NC(=O)C=C[C@]4(C)[C@H]3CC[C@]12C`: the molecule was called inactive. On the same count and under the same terms, next, `COc1ccc(-c2coc3cc(O)cc(O)c3c2=O)cc1`: “inactive”; `CCCCC(C=O)CC` (centres undefined): “inactive”.

Turning to `CC(=O)/C=C/C1C(C)=CCCC1(C)C` (centres undefined), the outcome was inactive. On the same count and under the same terms, next, `CN(C)c1ccc2nc3ccc(=[N+](C)C)cc-3sc2c1`: “inactive”.
